Measurements from PubChem BioAssay (NCI).
About 79,000 compounds went through this panel and 15% of them were active in at least one assay; those are over-represented in the sample as a whole. A number with no mark means an inactive call. Calls of active or inactive are those of the source. No stated cut-off is given here; in the data, active means growth inhibition above about 70%; inactive means the rest.

Tests used:
[1] = NCI Yeast Anticancer Drug Screen. Data for the rad52 strain (AID 147);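 further: 0% = growth of vehicle-treated control cultures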; details: S. cerevisiae rad52 mutant growth inhibition, hits give high values
In short: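 DNA repair-defective yeast; compound exposure; growth scored against vehicle controls.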

[2] = NCI Yeast Anticancer Drug Screen. Data for the wt1 strain (AID 149);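 further: 0% = growth of vehicle-treated wt1 cultures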; details: S. cerevisiae wt1 strain (SPY 50644) growth inhibition, hits give high values
In short: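 Compounds are added to wt1 yeast cultures. Growth is then measured. Inhibition is expressed relative to vehicle-treated controls.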

[3] = NCI Yeast Anticancer Drug Screen. Data for the rad50EPP+ strain (AID 151);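 further: 0% = growth of vehicle-treated control cultures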; details: S. cerevisiae rad50 mutant strain, hits give high values
In short: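 rad50EPP+ yeast treated with test compounds. Readout: growth vs vehicle control.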

[4] = NCI Yeast Anticancer Drug Screen. Data for the rad50 strain (AID 155);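 further: 0% = growth of vehicle-only cultures of the same strain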; details: S. cerevisiae rad50 strain growth inhibition, hits give high values
In short: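 Inhibition values express reduced yeast growth in compound-treated cultures relative to vehicle-treated controls.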

[5] = NCI Yeast Anticancer Drug Screen. Data for the mec2-1 strain (AID 157); details: S. cerevisiae mec2-1 strain, hits give high values
In short: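 Growth inhibition is read against vehicle-treated controls after compound exposure of the mec2-1 yeast strain, which is defective in DNA damage repair or cell cycle control.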

[6] = NCI Yeast Anticancer Drug Screen. Data for the rad14 strain (AID 159);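 further: 0% = growth of vehicle-treated control cultures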; details: S. cerevisiae rad14 strain growth inhibition, hits give high values
In short: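 A mutant yeast strain defective in DNA damage repair is treated with compound; inhibition of its growth is scored against untreated, vehicle-exposed cultures.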

[7] = NCI Yeast Anticancer Drug Screen. Data for the sgs1 mgt1 strain (AID 161);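 further: 0% = growth of cultures given vehicle only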; details: S. cerevisiae sgs1 mgt1 strain, hits give high values
In short: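 Percent growth inhibition was derived by comparing compound-exposed mutant yeast with vehicle-exposed cultures. The strain carries alterations in DNA damage repair.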

[8] = NCI Yeast Anticancer Drug Screen. Data for the cln2 rad14 strain (AID 165);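 further: 0% = growth equal to vehicle treated cultures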; details: S. cerevisiae cln2 rad14 strain, hits give high values
In short: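 Growth inhibition, relative to vehicle-treated controls, is the read-out. The test organism is a yeast strain with defined genetic alterations, cln2 rad14.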

[9] = NCI Yeast Anticancer Drug Screen. Data for the bub3 strain (AID 167); details: S. cerevisiae bub3 mutant strain, hits give high values
In short: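 Steps: expose the mutant yeast strain to compound; grow alongside vehicle-treated cultures; measure growth; express inhibition against the vehicle cultures.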

[10] = NCI Yeast Anticancer Drug Screen. Data for the wt2 strain (AID 169);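 further: 0% = growth of vehicle-treated yeast cultures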; details: S. cerevisiae wt2 strain growth inhibition, hits give high values
In short: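 Compound exposure of yeast; growth compared with vehicle controls; inhibition reported.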

[11] = NCI Yeast Anticancer Drug Screen. Data for the mlh1 strain (AID 171);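 further: 0% = growth of vehicle-treated control cultures of the same strain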; details: S. cerevisiae mlh1 strain growth inhibition, hits give high values
In short: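 Compounds are applied to a genetically altered yeast strain, and its growth is compared with that of vehicle-treated cultures to give percent inhibition.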

[12] = NCI Yeast Anticancer Drug Screen. Data for the sgs1 strain (AID 173);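 further: 0% = growth of vehicle-only control cultures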; details: S. cerevisiae sgs1 mutant, hits give high values
In short: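 Compounds applied to genetically altered yeast; growth compared with vehicle-treated cultures to give % inhibition.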

[13] = NCI Yeast Anticancer Drug Screen. Data for the mlh1 rad18 strain (AID 175); details: S. cerevisiae mlh1 rad18 strain growth inhibition, hits give high values
In short: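 Cells of a genetically altered yeast strain, deficient in DNA damage repair, were treated with compound. Their growth was then compared with that of vehicle-treated cultures to give inhibition.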

[14] = NCI Yeast Anticancer Drug Screen. Data for the rad18 strain (AID 177); details: S. cerevisiae rad18 mutant growth inhibition, hits give high values
In short: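 Compounds are applied to a repair-deficient yeast strain, and growth is compared with that of vehicle-treated cultures to give percent inhibition.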

[15] = at 5.0 µM (retest, dose inferred, filed as 0.5)
[16] = at 50.0 µM (retest, dose inferred, filed as 5.0)

Compound: COc1cc(NCCCCNCC(C)(C)C)c2ncccc2c1
- growth inhibition ([1]; at 1.2 µM): -3%
- growth inhibition ([1]; at 3.7 µM): 1%
- growth inhibition ([1]; at 11.0 µM): 8%
- growth inhibition ([1]; at 33.0 µM): 14%
- growth inhibition ([1]; at 100.0 µM): 26%
- growth inhibition ([2]; at 1.2 µM): -2%
- growth inhibition ([2]; at 3.7 µM): 1%
- growth inhibition ([2]; at 11.0 µM): 4%
- growth inhibition ([2]; at 33.0 µM): 0%
- growth inhibition ([2]; at 100.0 µM): 1%
- growth inhibition ([3]; at 1.2 µM): -8%
- growth inhibition ([3]; at 3.7 µM): -12%
- growth inhibition ([3]; at 11.0 µM): -16%
- growth inhibition ([3]; at 33.0 µM): -19%
- growth inhibition ([3]; at 100.0 µM): -17%
- growth inhibition ([4]; at 1.2 µM): -5%
- growth inhibition ([4]; at 3.7 µM): 1%
- growth inhibition [4, 15]: 11%
- growth inhibition ([4]; at 11.0 µM): 6%
- growth inhibition ([4]; at 33.0 µM): 10%
- growth inhibition [4, 16]: 25%
- growth inhibition ([4]; at 50.0 µM): 59.9%
- growth inhibition ([4]; at 100.0 µM): 35%
- growth inhibition ([5]; at 1.2 µM): -3%
- growth inhibition ([5]; at 3.7 µM): -4%
- growth inhibition [5, 15]: -3%
- growth inhibition ([5]; at 11.0 µM): 0%
- growth inhibition ([5]; at 33.0 µM): 2%
- growth inhibition [5, 16]: 16%
- growth inhibition ([5]; at 50.0 µM): 18%
- growth inhibition ([5]; at 100.0 µM): 13%
- growth inhibition ([6]; at 1.2 µM): -1%
- growth inhibition ([6]; at 3.7 µM): 8%
- growth inhibition ([6]; at 11.0 µM): 29%
- growth inhibition ([6]; at 33.0 µM): 32%
- growth inhibition ([6]; at 100.0 µM): 28%
- growth inhibition [7, 15]: 1%
- growth inhibition [7, 16]: 28%
- growth inhibition ([7]; at 50.0 µM): 51.8%
- growth inhibition [8, 15]: 5%
- growth inhibition [8, 16]: 33%
- growth inhibition ([8]; at 50.0 µM): 51.6%
- growth inhibition ([9]; at 1.2 µM): -2%
- growth inhibition ([9]; at 3.7 µM): -2%
- growth inhibition [9, 15]: 3%
- growth inhibition ([9]; at 11.0 µM): 0%
- growth inhibition ([9]; at 33.0 µM): 19%
- growth inhibition [9, 16]: 20%
- growth inhibition ([9]; at 50.0 µM): 70.9% (active)
- growth inhibition ([9]; at 100.0 µM): 37%
- growth inhibition ([10]; at 1.2 µM): -1%
- growth inhibition ([10]; at 3.7 µM): -1%
- growth inhibition ([10]; at 11.0 µM): 3%
- growth inhibition ([10]; at 33.0 µM): 5%
- growth inhibition ([10]; at 100.0 µM): 5%
- growth inhibition ([11]; at 1.2 µM): -3%
- growth inhibition ([11]; at 3.7 µM): -1%
- growth inhibition ([11]; at 11.0 µM): 5%
- growth inhibition ([11]; at 33.0 µM): 12%
- growth inhibition ([11]; at 100.0 µM): 16%
- growth inhibition ([12]; at 1.2 µM): -3%
- growth inhibition ([12]; at 3.7 µM): -2%
- growth inhibition ([12]; at 11.0 µM): 6%
- growth inhibition ([12]; at 33.0 µM): 15%
- growth inhibition ([12]; at 100.0 µM): 20%
- growth inhibition [13, 15]: -1%
- growth inhibition [13, 16]: 31%
- growth inhibition ([13]; at 50.0 µM): 37.1%
- growth inhibition ([14]; at 1.2 µM): -5%
- growth inhibition ([14]; at 3.7 µM): 0%
- growth inhibition ([14]; at 11.0 µM): 7%
- growth inhibition ([14]; at 33.0 µM): 8%
- growth inhibition ([14]; at 100.0 µM): 16%
